Laboratory results published in the supplement of paper PMC8728848.
Only a selection was taken, and the strongest signals are over-represented in it overall.

Tests used:
Assay in all cases: glycan array binding signal (z-score within array); higher = stronger binding
Conditions in all cases: glycan notation: IUPAC condensed, linker removed
[1] = target: Kdn(a2-3)Gal(b1-4)GlcNAc
In short: (§1)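 Glycan array binding is given as a within-array Z-score, which can be read as non-binding when negative. The arrays, 3228 of them, came from the Consortium for Functional Glycomics database and were retained only where the protein sequence was available. Z-scores were averaged across arrays of the same protein sequence at different concentrations or buffers and across linkers.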

[2] = target: Kdn(a2-3)Gal(b1-4)[Fuc(a1-3)]GlcNAc
In short: as §1

[3] = target: Man(a1-2)Man(a1-2)Man(a1-3)Man
In short: as §1

[4] = target: Man(a1-3)[Man(a1-6)]Man(b1-4)GlcNAc(b1-4)[Fuc(a1-6)]GlcNAc
In short: as §1

[5] = target: Neu5Ac(a2-3)Gal
In short: as §1

[6] = target: Neu5Ac(a2-3)Gal(b1-4)GlcNAc(b1-2)[Neu5Ac(a2-3)Gal(b1-4)GlcNAc(b1-6)]Man(a1-6)[Neu5Ac(a2-3)Gal(b1-4)GlcNAc(b1-2)Man(a1-3)]Man(b1-4)GlcNAc(b1-4)GlcNAc
In short: as §1

[7] = target: Neu5Ac(a2-3)Gal(b1-4)GlcNAc(b1-3)Gal(b1-4)GlcNAc
In short: as §1

[8] = target: Neu5Ac(a2-3)Gal(b1-4)GlcNAc(b1-3)Gal(b1-4)GlcNAc(b1-2)Man(a1-3)[Neu5Ac(a2-3)Gal(b1-4)GlcNAc(b1-3)Gal(b1-4)GlcNAc(b1-2)Man(a1-6)]Man(b1-4)GlcNAc(b1-4)GlcNAc
In short: as §1

[9] = target: Neu5Ac(a2-3)Gal(b1-4)[Fuc(a1-3)]GlcNAc(b1-2)Man
In short: as §1

[10] = target: Neu5Ac(a2-3)GalNAc
In short: as §1

[11] = target: Neu5Ac(a2-6)Gal(b1-4)GlcNAc
In short: as §1

[12] = target: Neu5Ac(a2-6)Gal(b1-4)GlcNAc(b1-2)Man(a1-6)Man(b1-4)GlcNAc(b1-4)GlcNAc
In short: as §1

[13] = target: Neu5Ac(a2-6)Gal(b1-4)GlcNAc(b1-2)Man(a1-6)[Man(a1-3)]Man(b1-4)GlcNAc(b1-4)GlcNAc
In short: as §1

[14] = target: Neu5Ac(a2-6)Gal(b1-4)GlcNAc(b1-3)Gal(b1-4)[Fuc(a1-3)]GlcNAc(b1-3)Gal(b1-4)[Fuc(a1-3)]GlcNAc
In short: as §1

[15] = target: Neu5Ac(a2-8)Neu5Ac(a2-8)Neu5Ac
In short: as §1

[16] = target: Neu5Ac9Ac(a2-3)Gal(b1-3)GlcNAc
In short: as §1

[17] = target: Neu5Ac9Ac(a2-6)Gal(b1-4)GlcNAc
In short: as §1

[18] = target: Neu5Gc(a2-3)Gal(b1-4)Glc
In short: as §1

B1: FliD (Clostridium difficile) (protein)
chain: MSSISPVRVTGLSGNFDMEGIIEASMIRDKEKVNKAKQDQQIVKWKQEIYRDIIKESKNLYDKYLNGDSPNSITNKKAYSATRITSSDESIIVAKGSAGAEKINYQFAVSQMAEPAKVTIKLNSSDPIVQQFPPNASGASSLNIGGVNIPISEQDTTSTIVSKINSLCADNDIRASYSEMTGELIISRKQTGSSSDIDLKVIGNDSLAGQIASDNGITFTTDASGTKSAVVYGKNLEADVTDDQGRVTHISKEQNSFKIDNIDYNVNSKGSAKLVSVTDTEEATKNMKAFVDDYNALMDKVYGLVTTKKSKDYPPLTDEQKDDMTTEEIEKWEKKAKEGILRNDDELRAFVEDIQSMFFGDADTIIALRKLGISEHENYNKKGQISFNADTFSKALIDDSDKVYKALAGYSSNYDDKGMFEKLKKIVFEYSGSSASKLTKKAGMENSSSASQNVYSKQIAEQERNISRLVEKMNDKEKRLYAKYSALESLLNKYSSQMNYFSQAQGN
[1]
  glycan array binding signal (z-score): -0.204
[2]
  glycan array binding signal (z-score): 0.919
[3]
  glycan array binding signal (z-score): -0.247
[4]
  glycan array binding signal (z-score): -0.274
[5]
  glycan array binding signal (z-score): -0.168
[6]
  glycan array binding signal (z-score): -0.056
[7]
  glycan array binding signal (z-score): -0.084
[8]
  glycan array binding signal (z-score): -0.025
[9]
  glycan array binding signal (z-score): -0.222
[10]
  glycan array binding signal (z-score): 1.09
[11]
  glycan array binding signal (z-score): -0.197
[12]
  glycan array binding signal (z-score): -0.179
[13]
  glycan array binding signal (z-score): -0.197
[14]
  glycan array binding signal (z-score): -0.193
[15]
  glycan array binding signal (z-score): -0.239
[16]
  glycan array binding signal (z-score): 0.957
[17]
  glycan array binding signal (z-score): -0.19
[18]
  glycan array binding signal (z-score): -0.194
